Screening data from PubChem BioAssay.
An excerpt weighted towards active compounds, which were near 11% of everything screened.
G9a block: G9a (human) methyltransferase inhibition. AID 504332. hit rate 8.8% among 350,000. G9a H3K9 monomethylation, AlphaScreen, 2 h. Potency, µM (titrated, usually from 102 µM), without a hit: at the top dose activity, negative = inhibition, usual class: inhibitors; note: % is set by controls: 0 for no effect and ±100 for the full control effect; nearly all actives have a fitted effect of over 75% in size
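Enzyme 20 nM + cpd, 15 min RT; add b-H3K9 pep 500 nM / SAM 20 uM; 2 h RT; anti-H3K9me1 Ab 0.5 ug/mL + SA donor / anti-rabbit acceptor beads 20 ug/mL each, 10 min; AlphaScreen read.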
BAZ2B inh: inhibitors of human BAZ2B bromodomain; Q9UIF8; Potency, µM (series often up to 114 µM), for the others: at the highest dose activity change, negative = inhibition, actives largely listed as inhibitors; AID 504333; AlphaScreen BAZ2B-H3K14Ac peptide displacement; hit rate 4.4% among 360,000; note: % is set by controls: 0 for no effect and ±100 for the full control effect; nearly all actives have a fitted effect of over 60% in size
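Compounds, titrated to a top concentration of 110 uM, were incubated 30 min at room temperature with preformed BAZ2B/acetyl-K14 H3 peptide complex (50 nM each). Proximity signal was measured by AlphaScreen after 20 min with beads.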
JMJD2A Tudor inh: JMJD2A Tudor domain (human) inhibition; AlphaScreen JMJD2A-Tudor / H3K4me3 peptide binding; Potency, µM (doses to about 114 µM), for the others: at the highest dose activity change, negative = inhibition, actives largely listed as inhibitors; hit rate 4.4% among 390,000; note: % is set by controls: 0 for no effect and ±100 for the full control effect; nearly all actives have a fitted effect of over 50% in size
L3MBTL1 block: L3MBTL1 (human) inhibition | Q9Y468 | AlphaScreen L3MBTL1–H3K9me1 peptide binding | Potency, µM (top dose mostly 57.1 µM), for the others: at the highest dose activity, negative = inhibition, most hits filed as inhibitors | hit rate 0.66% among 230,000 | AID 485360; note: % is set by controls: 0 for no effect and ±100 for the full control effect; nearly all actives have a fitted effect of over 60% in size
Target sequence (Q9Y468 whole entry, looked up): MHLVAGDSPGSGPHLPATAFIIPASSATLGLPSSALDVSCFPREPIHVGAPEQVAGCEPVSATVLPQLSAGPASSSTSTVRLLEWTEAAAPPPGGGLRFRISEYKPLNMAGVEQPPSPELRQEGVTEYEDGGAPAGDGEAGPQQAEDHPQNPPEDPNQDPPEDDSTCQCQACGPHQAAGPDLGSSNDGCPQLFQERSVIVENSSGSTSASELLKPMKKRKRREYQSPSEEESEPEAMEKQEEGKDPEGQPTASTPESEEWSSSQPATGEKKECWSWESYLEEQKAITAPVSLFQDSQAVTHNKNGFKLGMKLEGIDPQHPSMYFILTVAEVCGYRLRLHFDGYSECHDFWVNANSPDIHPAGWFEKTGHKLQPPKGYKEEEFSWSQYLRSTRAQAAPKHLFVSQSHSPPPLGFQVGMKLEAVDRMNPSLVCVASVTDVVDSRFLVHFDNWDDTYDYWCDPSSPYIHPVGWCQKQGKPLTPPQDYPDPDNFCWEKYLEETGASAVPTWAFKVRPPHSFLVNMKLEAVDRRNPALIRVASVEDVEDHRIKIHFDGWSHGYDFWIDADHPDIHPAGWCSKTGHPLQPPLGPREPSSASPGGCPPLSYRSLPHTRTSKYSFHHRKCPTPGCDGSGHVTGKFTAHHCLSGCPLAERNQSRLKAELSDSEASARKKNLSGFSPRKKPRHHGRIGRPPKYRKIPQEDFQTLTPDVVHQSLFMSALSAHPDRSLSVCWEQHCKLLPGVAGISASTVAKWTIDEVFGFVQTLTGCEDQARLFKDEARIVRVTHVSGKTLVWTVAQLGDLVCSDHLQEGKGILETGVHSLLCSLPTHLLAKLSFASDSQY
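L3MBTL1 50 nM + b-AHA-H3(1-15)K9me1 75 nM, 30 min RT; compound added, 30 min RT; streptavidin donor/Ni-chelate acceptor beads 10 ug/mL each final, 30 min RT dark; AlphaScreen read.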
HP1b binding inh: HP1-beta chromodomain-methylated histone interaction inhibition; P83916; AlphaScreen HP1-beta / biotin-H3K9me3 peptide binding; Potency, µM (series often up to 114 µM), for the others: at the highest dose activity change, negative = inhibition, actives largely listed as inhibitors; hit rate 0.56% among 390,000; note: nearly all actives have a fitted effect of over 70% in size
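Compound inhibition of the preformed complex between 50 nM HP1-beta and 50 nM biotinylated H3K9me3 peptide was read by AlphaScreen. Buffer was PBS pH 7.4 with 0.01% Tween-20. Incubations ran 30 min at room temperature, with 10 ug/mL donor/acceptor beads.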
The depositor's hits bear a star; ? = inconclusive; . = no result given; ! = not confirmed by another sample; [ ] = remark or other dose. Calls come from the whole dose curve; as a rule, active = well fitted inhibition curve with a large enough effect; inconclusive = small, poorly fitted or top-dose-only effect; inactive = no such curve, though single readings can be large or run the other way. Potency is the fitted concentration of half-maximal effect.

SMILES | G9a block | BAZ2B inh | JMJD2A Tudor inh | L3MBTL1 block | HP1b binding inh
COc1cc(NC(=O)Cn2c(-c3ccccc3)cc(C(C)=O)c2C)cc(OC)c1 | -7%[59 µM] | -1% | -8% | . | 23%
COc1ccc(S(=O)(=O)N2CCOCC2)cc1NC(=O)COc1ccc2c(C)cc(=O)oc2c1 | . | . | -12% | -1% | 35%
Cc1nc(N/N=C/c2ccc(O)cc2O)cc(N2CCOCC2)n1 | 21% | 45µM* | 79µM* | -21% | 33%
COCCCNC(=O)CCCn1c(=O)c2cccn2c2ccccc21 | -1%[59 µM] | -6% | -31% | . | 24%
C=CCn1c(SCC(=O)NCc2ccc3c(c2)OCO3)nnc1-c1cccnc1 | 6% | -5% | -7% | . | 11%
COc1ccc(C2c3c(ccc4ccccc34)Oc3ncn4nc(-c5ccco5)nc4c32)cc1OC (centres undefined) | ? | -31% | -13% | 8% | 9%
Cc1ccc(N2NC(=O)/C(=C\c3cc4c(cc3[N+](=O)[O-])OCO4)C2=O)cc1C | 25µM* | 45µM* | ? | -15% | ?
CC1=C(C(=O)Nc2cc(C(=O)N(C)Cc3ccccc3)ccc2C)SCCO1 | -12% | ? | ? | . | 27%
COc1cc(-c2ccno2)ccc1S(=O)(=O)N1CCN(c2ccc(F)cc2)CC1 | -34%[59 µM] | -19% | -24% | . | 15%
O=C1C(Cl)=C(NCc2cccnc2)C(=O)c2ccccc21 | ? | 50µM* | -36% | . | -8%
Cc1noc(C)c1-c1ccc2ncnc(NCc3cccc(-c4ccccc4)c3)c2c1 | 8%[12.7 µM] | -11% | -30% | -5% | .
CN1/C(=C\C(=O)CSc2nnc(NCc3ccccc3)s2)C(C)(C)c2ccccc21 | 3.2µM* | ? | ? | -10% | 6%
CN(CCO)c1ccc(C=NNc2ccc([N+](=O)[O-])cc2S(=O)(=O)Nc2ccccc2C(=O)O)cc1 | . | . | 45µM* | ? | 45µM*
COc1ccccc1C(=O)Nc1nc2ccccc2s1 | 5%[0.501 µM] | 38% | -4% | 34%[2.29 µM] | 39%
COc1ccc(C2(C)CC(C)(C)Nc3ccccc32)cc1 (centres undefined) | -2%[0.501 µM] | ? | 50µM* | 2%[2.29 µM] | ?
CCOC(=O)c1sc(NC(=O)COc2ccc3c(c2)OCO3)nc1C | 40µM* | -2% | 1% | . | 43%
CC(=O)c1ccc(OCC(O)CN2CCN(CCO)CC2)cc1 (centres undefined) | -18%[59 µM] | 4% | -23% | 3% | 89%
c1ccc(-c2ccccc2OCCN2CCCC2)cc1 | 7.9µM* | 56µM* | 22µM* | -13% | ?
CC(C)(CO)NC(=S)NCc1ccco1 | 40µM* | -7% | -13% | -4% | 8%
COc1ccc(C(=O)c2c(C)oc3ccc(O)c(CN4CCOCC4)c23)cc1 | 45µM* | -6% | -33% | . | -2%
COC(=O)c1cc(NC2c3ccccc3C(=O)N2Cc2ccco2)cc(C(=O)OC)c1 (centres undefined) | -1% | -3% | -10% | . | 25%
CCCC(=O)NC(c1ccc2c(c1)OCO2)c1cc(Cl)c2cccnc2c1O (centres undefined) | 29%[59 µM] | 5% | -13% | 9% | 36%
COc1ccc(N2CCN(CC(O)COc3cc(C)cc(C)c3)CC2)cc1 (centres undefined) | 40µM* | 40µM* | ? | . | -16%
COc1ccccc1C(=O)N/C(=C/c1cccc([N+](=O)[O-])c1)C(=O)Nc1cccc(C(=O)O)c1 | 2% | -1% | 13µM* | . | -2%
CCOC(=O)COc1ccc(/C=C/[N+](=O)[O-])c(OCC(=O)OCC)c1 | 71µM* | -24% | -5% | 4% | 12%
SMILES | G9a block | BAZ2B inh | JMJD2A Tudor inh | L3MBTL1 block | HP1b binding inh
CC(=O)Nc1ccc(C=NN=C2c3ccccc3-c3ccccc32)cc1 | . | . | ? | . | -13%
CN(C)S(=O)(=O)n1cc(/C=C(\NC(=O)c2ccccc2Cl)C(=O)N2CCCC2)c2ccccc21 | 16% | 3% | 7% | . | 23%
COc1ccc(Cl)cc1NC(=O)c1ocnc1C | 50µM* | -1% | -3% | -3% | 28%
CCOc1ccccc1NC(=O)Cn1c(=O)n(Cc2ccc(OC)cc2)c(=O)c2oc3ccccc3c21 | -2%[59 µM] | -11% | -7% | . | 20%
COc1ccc(CNC(=O)COc2ccc(F)cc2)cc1 | 9% | -4% | -6% | 3% | 37%
CCc1nc(SCC(=O)Nc2ccc(N(C)C)cc2)n[nH]1 | -17%[0.501 µM] | -7% | -19% | -6% | 3%
CCOC(=O)c1c(C)[nH]c(C)c1C(=O)CSc1nnc(-c2ccco2)n1Cc1ccccc1 | ? | ? | -23% | . | -4%
O=C(c1ccccc1)c1cc(Cl)ccc1N1C(=O)C=CC1=O | 1.8µM* | 79µM* | 18µM* | -16% | 10µM*
CCc1ccc(CNC(=O)c2cccc(-n3cnc4cccnc43)c2C)cc1 | -2%[59 µM] | -13% | 0% | . | 37%
O=C(NCCOC(=O)C1COc2ccccc2O1)C1COc2ccccc2O1 (centres undefined) | ? | -1% | -4% | 10% | 33%
Cc1cc([N+](=O)[O-])cnc1N1CCOCC1 | 5% | -7% | -13% | 0% | 32%
Cc1noc(C)c1-c1ccc2ncnc(NCc3cccc(C(F)(F)F)c3)c2c1 | . | . | -8% | . | .
CCC(=O)c1ccc(OCC(=O)NCc2ccccc2CN2CCCC2)cc1 | . | . | -1% | 6% | 31%
CC(=O)N1CCC2(CCCN(c3ccc(-c4ccccc4)cc3)C2)CC1 | -1%[12.7 µM] | . | . | . | .
FC(F)(F)c1ccccc1NC(=S)N/N=C1\CC2CC=CC12 (centres undefined) | 18µM* | 71µM* | -37% | 46% | ?
O=C(NCC1CCN(Cc2cccc(Cl)c2)CC1)Nc1ccc(Cl)cc1 | -13% | -38% | -30% | . | 43%
CC(C)c1ccc(-c2nnc(N)s2)cc1 | 45µM* | 2% | -13% | 3% | -7%
C#CC(C)(CC)NC(=O)c1cc2c(n(-c3ccc(Cl)cc3)c1=O)CC(C)(C)CC2=O (centres undefined) | -4%[59 µM] | -12% | -11% | . | 22%
O=c1[nH]n2c(=O)c3c([nH]c2c1N=Nc1cccc(Cl)c1)CCC3 | ? | 35µM* | 4µM* | 3.5µM* | ?
COc1cccc(NC(=S)Nc2cc(C(=O)O)ccc2N2CC3CC(C2)c2cccc(=O)n2C3)c1 (centres undefined) | 40µM* | -22% | -26% | . | -12%
CCCn1c(SCC(=O)c2cc(C)ccc2C)n[nH]c1=O | 7.1µM* | -21% | -27% | . | 35%
COc1ccc(/C=N/N2CCN(Cc3ccc(C)cc3)CC2)cc1Br | 45µM* | 35µM* | 50µM* | -26% | ?
CC(C)OCCCNc1ncc2c(n1)CC(c1ccc(N(C)C)cc1)CC2=O (centres undefined) | 35µM* | -38% | ? | -4% | -9%
